This passage reports inhibition results from PubChem BioAssay AID1285 (Columbia University Molecular Screening Center, 2008).

SMILES strings stand for the structures. In all, about 190,000 compounds went through this assay and about 1,600 (0.84%) were called active.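 How the source made its calls: active means inhibition above a set limit, derived from the sample mean plus 3 SD (cut at about 45% in these data); inconclusive means one replicate passes the limit while the other fails; inactive means the rest.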 For the sample, actives were picked, then their nearest neighbours and some compounds at random.

The assay is described as follows: inhibitors of APP translation via 5'UTR reporter, primary screen, APP 5'UTR luciferase, SH-SY5Y cells (AID 1285). The conditions noted are these: SH-SY5Y APP 5'UTR-luciferase reporter, luminescence; at 2 µM; hits give high values.
In the case of `O=C(NCCCN1CCOCC1)c1ccc([N+](=O)[O-])cc1[N+](=O)[O-]`, the inhibition is -18.1% (inactive). The same measure for `C[C@@H]1C[C@@H]2O[C@H]2/C=C\C=C\C(=O)Cc2c(Cl)c(O)cc(O)c2C(=O)O1`: 95% (active); for `O=C(N/N=C/c1coc2ccccc2c1=O)c1cc2ccccc2o1`: 0.7% (inactive); for `Cc1cccc(-n2c(C)cc(/C=N\NC(=O)c3cccs3)c2C)c1`: -62.9% (inactive). With `COc1cc2c(cc1/C=C1/NC(=O)N(c3ccccc3)C1=O)OCO2`, the inhibition was -15.4% (inactive). In the case of `CCc1ccc(CNC(=O)C2CC(=O)N(CCc3ccc(C)cc3)C2)cc1` (configuration not stated), the inhibition was 50.9% (active). Turning to `O=C(Cc1cccs1)N(CC1CCCO1)C1(C(=O)NC2CCCCC2)CCCCC1` (configuration not stated), the inhibition is -11.4% (inactive). Under `O=C(CN1CCN(S(=O)(=O)c2ccc(F)cc2)CC1)Nc1ccccc1F` stands -2% (inactive); under `OCCC1CN(Cc2ccc3nsnc3c2)CCN1C1CCCC1` (configuration not stated), -9.3% (inactive). As for `COc1cccc(/C=N/Nc2cc(C)nc(-c3ccccc3O)n2)c1O`, the inhibition was 67.5% (active).

For the compound `Cc1[nH]c2ccccc2c1/C=N\NC(=O)Cn1nnc(-c2ccccc2)n1`, the inhibition was -1.1% (inactive). With `Cc1cc(C(=O)NNC(=O)CCC2CCCCC2)c(C)o1`, the inhibition is -4% (inactive). Under `CCOC(=O)c1c(C)[nH]c2c1-c1ccccc1C(=O)C2=O` stands 95.9% (active).

With `COc1cc(/C=N\NC(=O)c2nonc2N)c(OC)cc1Br`, the inhibition is 1% (inactive). Under `CCN(CC)CCCNC(=O)Cn1cnc2sc(C)c(S(=O)(=O)N3CCN(c4ncccn4)CC3)c2c1=O` stands -10.4% (inactive); under `O=C(Nc1ccccc1Cl)c1ccc2nsnc2c1`, -80.7% (inactive). The same measure for `CCOc1cc(/C=C(/C#N)c2ccc(Cl)cc2)cc(Cl)c1OCC(=O)O`: 50.6% (active); for `Cc1ccc(/C=N\n2c(-c3ccccc3)n[nH]c2=S)s1`: -4% (inactive); for `O=S1(=O)CCC(NC(=S)SCc2ccccc2Br)C1` (configuration not stated): 0.3% (inactive). Consider `CCOc1ccc(Br)cc1S(=O)(=O)Nc1cccc(S(=O)(=O)N(CC)CC)c1`, for which the inhibition is -7% (inactive). Under `CC(C)(C)c1ccc(Oc2ccc(N)cc2)cc1` stands 84.4% (active). The same measure for `COC(=O)c1c(C)oc2ccc(N(C(=O)Oc3ccccc3)S(=O)(=O)c3ccccc3)cc12`: 0.2% (inactive); for `COc1ccc(C(=O)Nc2ccc(F)cc2F)cc1`: -131% (inactive).

On to `N#CC1=C(N)Oc2c(sc3ccccc23)C1c1ccco1` (configuration not stated), for which the inhibition was 56.2% (active). Under `Cc1ccc(S(=O)(=O)N(CC(=O)NN=C2CCN(C)CC2)c2ccc(F)cc2)cc1` stands -21% (inactive); under `COc1ccc(S(=O)(=O)N2CN(CCc3ccc(OC)c(OC)c3)c3nc4ccccc4nc32)cc1`, -3.7% (inactive); under `COC(=O)CSc1ncnc2c1cnn2-c1ccc(C)cc1C`, -3.9% (inactive).

For the compound `COC(=O)CNC(=O)c1ccccc1F`, the inhibition was -10.5% (inactive). As to `O=C(CSc1nnc(-c2cccnc2)n1CCc1ccccc1)NCc1ccccc1`, the inhibition was 4.7% (inactive). Under `COc1cccc2c1OCC(CN1CCN(C3CCCCC3)C(CCO)C1)=C2` (configuration not stated) stands 10.6% (inactive); under `O=C(CC1SC(=Nc2ccccc2F)N(CCN2CCOCC2)C1=O)Nc1ccc(F)cc1F` (configuration not stated), -19.1% (inactive); under `COCc1c(C(=O)N/N=C/C2CC=CCC2)nnn1-c1nonc1N` (configuration not stated), 6.9% (inactive).

On to `Cc1cccc(CSc2ccc(-c3cccs3)nn2)c1`, for which the inhibition is -24.9% (inactive). The same measure for `CCN(Cc1ccccc1)S(=O)(=O)c1cc(C(=O)O)ccc1OC`: -51.9% (inactive); for `CCOc1cnc(-c2c(-c3ccccc3Cl)noc2C)o1`: 16.9% (inactive); for `O=C(O)c1ccc(N/N=C/c2cn(-c3ccccc3)nc2-c2cccs2)cc1`: -140% (inactive). In the case of `CCOC(=O)CSc1ncc(-c2cccc(Cl)c2)cn1`, the inhibition was -2.7% (inactive). On to `COc1ccc(NC(=O)/C(Cl)=C(/Cl)S(=O)Cc2ccc(C)cc2)cn1` (configuration not stated), for which the inhibition was 91.7% (active). Under `O=C(Nc1ccccc1C(=O)O)c1cc(S(=O)(=O)N2CCCCC2)cs1` stands -13.4% (inactive); under `COCCOC(=O)C1=C(C)NC(=O)CC1c1cc2c(cc1Br)OCO2` (configuration not stated), 3.7% (inactive). The same measure for `O=C(Nc1ccon1)c1sc2ccccc2c1Cl`: -68.6% (inactive); for `Oc1ccc(/C=N/N(Cc2ccccc2)c2ccccc2)cc1`: -13.4% (inactive); for `O=C(Cc1cccs1)N/N=C/c1ccc(OCc2ccccc2)cc1`: 5.4% (inactive). For `CCN(CC)C(=O)CS(=O)CC(=O)Nc1cc(OCCOC)c(Cl)cc1Cl` (configuration not stated), the inhibition was -14% (inactive). The same measure for `CSc1ccc(C(=O)C2CCCN(C(=O)c3ccc(C)nc3)C2)cc1` (configuration not stated): -16.6% (inactive). Under `N=c1c2c(-c3ccccc3)c(-c3ccccc3)n(Cc3ccccc3)c2ncn1CCCO` stands 77.3% (active); under `Cc1ccccc1C1CC(c2cccs2)=NN1S(C)(=O)=O` (configuration not stated), 17.8% (inactive). Under `CC(=O)Nc1ccc(S(=O)(=O)N2CCN(C3CCCCCCC3)CC2)cc1` stands -4.6% (inactive).

In the case of `COc1ccc(CCNC(=O)CN(c2ccccc2)S(C)(=O)=O)cc1OC`, the inhibition is -22.4% (inactive). The same measure for `CC(=O)Nc1ccc(NC(=O)COc2ncnc3ccccc23)cc1`: 0.3% (inactive). Turning to `Cc1oc2c(c1C(=O)N1CCOCC1)C(=O)c1ccccc1C2=O`, the inhibition is 2.1% (inactive). As for `COc1ccc(C(=O)Nc2ccccc2C(=O)N/N=C/c2ccccc2OC)cc1`, the inhibition is -8.9% (inactive). Under `CCCc1nc(SCC(=O)Nc2ccc(S(=O)(=O)N(C)C)cc2)c2ccccc2n1` stands -11.7% (inactive). The same measure for `CN(C)c1ccc(Nc2c3c4c(cccc4n(C)c2=O)C(=O)c2ccccc2-3)cc1`: 55.2% (active). The same measure for `CCOc1ccc(NC(=O)COc2ccc(C(=O)NC3CCCc4ccccc43)cc2OC)cc1` (configuration not stated): -14.3% (inactive); for `O=C(NCc1ccc2c(c1)OCO2)c1ccc2c(c1)C(=O)N(CC1CCCO1)C2=O` (configuration not stated): 3.9% (inactive).

On to `Cc1nn(C)cc1/C=N/NC(=O)c1sc2ccccc2c1Cl`, for which the inhibition is 55.6% (active). For the compound `CN(C(=O)CSc1nnc(N)s1)c1c(N)n(Cc2ccccc2)c(=O)[nH]c1=O`, the inhibition is -12.7% (inactive). The same measure for `Cc1cccc(N2C(=O)SC(SC(=Nc3ccccc3)Nc3ccccc3)C2=O)c1` (configuration not stated): -14.2% (inactive); for `CCCC(=O)Nc1nc2ccc(NC(=O)c3cccnc3)cc2s1`: 4.1% (inactive). The same measure for `Cc1nc(-c2ccc(Cl)cc2)sc1C(=O)CBr`: 5.2% (inactive); for `CC(C)N(C(=O)CSc1nc(COc2ccccc2)nc2ccccc12)C(C)C`: 48.3% (active). Under `C/C(=N\N)c1c(-c2ccccc2)c2cc(Br)ccc2[nH]c1=O` stands -3.6% (inactive); under `O=C(COC(=O)c1cc(S(=O)(=O)N2CCCCC2)ccc1Cl)NCc1ccco1`, 5% (inactive); under `Cc1cnc(NC(=O)CSc2nnc(-c3ccc(Cl)cc3Cl)n2N)s1`, -0.1% (inactive).

For `CCCC1=Nc2cc(C(=O)NCc3ccco3)ccc2Sc2ccccc21`, the inhibition is 90.1% (active). Under `COc1cc(OC)cc(C(=O)N[C@H](C(=O)OCC(=O)NC(C)c2ccccc2)C(C)C)c1` (some centres not stated) stands 14.5% (inactive); under `CCOC(=O)c1ccccc1NS(=O)(=O)c1ccc(OC)cc1`, -5.3% (inactive); under `COc1cccc(/C=N\NC(=O)C2=NNC(=O)C2C)c1O` (configuration not stated), -73.4% (inactive).

As for `COc1ccc(C(=O)C[n+]2ccc(N)c(C)c2C)cc1`, the inhibition was 6.8% (inactive). The same measure for `Oc1c(CN2CCN(c3ccc(F)cc3)CC2)cc(Cl)c2cccnc12`: 8.7% (inactive). The same measure for `Clc1cccc(CN2COc3c(cc(Cl)c4cccnc34)C2)c1`: 74.6% (active); for `O=C(Nc1ccc(N2CCOCC2)cc1)c1ccc2c(c1)OCO2`: -48.7% (inactive); for `Cc1ccc(-c2noc(CCC(N)=O)n2)cc1`: 5.2% (inactive). With `COc1ccc(/C=N/Nc2nc3ccccc3c(=O)[nH]2)cc1`, the inhibition was -92.9% (inactive). The same measure for `O=C(c1snnc1-c1ccccc1)N1CCOCC1`: -16.4% (inactive); for `CCOC(=O)C1=C(c2ccc(OC)cc2)C(=O)c2ccccc2C1=O`: 59.6% (active). The same measure for `CN(NC(=O)c1ccccc1)c1nc2ccccc2nc1C(F)(F)F`: -3.6% (inactive). `COc1ccccc1OCCC(=O)OCC(=O)NC(=O)NC(C)(C)C`: the inhibition is -5.5% (inactive). The same measure for `CCN(CC)C(=O)N(CC)Cc1ccccc1`: -8.7% (inactive); for `COc1cc(Cl)c(C)cc1NC(=O)COC(=O)c1cc(SC)ccc1Cl`: 6.6% (inactive); for `COc1ccc(CCNC(=O)CC2SC(=Nc3cc(C)cc(C)c3)NC2=O)cc1OC` (configuration not stated): 2.9% (inactive). Under `Cc1ccccc1OCCOc1ccc([N+](=O)[O-])cc1/C=N/n1cnnc1` stands 45.2% (active); under `O=C(COc1ccc(Cl)cc1[N+](=O)[O-])N1CCCCC1`, -4% (inactive). The same measure for `Cc1ccc(CNC(=O)C2CC(=O)N(C3CCCCCCC3)C2)cc1` (configuration not stated): -17.8% (inactive).

On to `COC(=O)CSc1nccc(-c2cccs2)n1`, for which the inhibition is 8.1% (inactive). `O=C(CCc1n[nH]c(=O)[nH]c1=O)N/N=C/c1ccc(Br)o1`: the inhibition was -6.1% (inactive). In the case of `OCCC1CN(Cc2cccc(O)c2)CCN1CCc1ccccc1` (configuration not stated), the inhibition was 1% (inactive). As to `C=CS(=O)c1sc(Cl)c(N2CCOCC2)c1[N+](=O)[O-]` (configuration not stated), the inhibition was 83.2% (active).

Take `CC(C)(C)NC(=O)NC(=O)COC(=O)C1(C)CC1(Cl)Cl` (configuration not stated): the inhibition is 12.7% (inactive). The same measure for `Clc1ccc(CN2CCN(/N=C/c3cccnc3)CC2)cc1`: -6.8% (inactive); for `Cc1cc2c(c(=O)n1Cc1ccco1)C(c1ccccc1)C(C#N)=C(N)O2` (configuration not stated): -7.5% (inactive). Take `Cc1cc(N/N=C/c2ccccc2F)c2ccccc2n1`: the inhibition is -7.2% (inactive). The same measure for `COc1cccc(/C=N/Nc2ncc(C(F)(F)F)cc2Cl)c1O`: 80.5% (active); for `COc1ccc(Cc2n[nH]c(=S)n2NC(=O)Nc2ccc(C)cc2)cc1`: -47.2% (inactive); for `CCOc1cc(NC(=O)CCl)c(OCC)cc1NC(C)=O`: 5.3% (inactive). Regarding `COc1ccc(C(=O)NN(C)c2nc(-c3ccccc3)cc(C)c2S(C)(=O)=O)cc1`, the inhibition was -3.3% (inactive).

The inhibition is the change of the read-out against control, counted positive when it falls.
